D2 ag-1 = agonists of human D2 dopamine receptor (beta-arrestin) | P14416 | DiscoveRx PathHunter D2 beta-arrestin, luminescence, 90 min; 100% = 57 uM dopamine signal | activation, % (concentration not given with the values) | actives 0.084% (n = 360,000) | AID 624465; in the data active means activation above about 40%
Target sequence (P14416 whole entry, looked up): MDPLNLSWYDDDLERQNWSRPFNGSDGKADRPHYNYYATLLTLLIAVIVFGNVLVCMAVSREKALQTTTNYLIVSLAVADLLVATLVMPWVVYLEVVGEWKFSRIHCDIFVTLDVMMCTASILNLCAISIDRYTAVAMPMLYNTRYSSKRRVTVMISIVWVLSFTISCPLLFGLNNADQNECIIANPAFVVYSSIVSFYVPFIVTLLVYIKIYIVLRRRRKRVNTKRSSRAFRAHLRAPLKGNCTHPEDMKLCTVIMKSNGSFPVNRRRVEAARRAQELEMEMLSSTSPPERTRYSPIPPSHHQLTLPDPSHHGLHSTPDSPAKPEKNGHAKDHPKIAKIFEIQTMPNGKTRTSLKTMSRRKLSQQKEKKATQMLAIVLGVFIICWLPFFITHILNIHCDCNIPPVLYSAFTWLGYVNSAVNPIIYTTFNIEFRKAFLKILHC
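DiscoveRx PathHunter D2 beta-arrestin cells (2,100/well) attached overnight, then compound-stimulated 90 min at 37 C in HBSS/10 mM HEPES/0.1% Tween-20 buffer; beta-galactosidase complementation read by luminescence after 1 h at ambient temperature. Dopamine 57 uM final (EC100) as control.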
D2 ag-2 = D2 dopamine receptor (human) agonism; P14416; HEK293 T-REx D2 cells, calcium flux agonist mode; activation, % at 2 µM; actives 0.53% (n = 340,000); AID 485358;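 active means activation over 3 SD above normal in the single-dose calcium agonist read, cut at about 30% in these data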; further: 0% is about no effect
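Calcium-flux readout, 1 cycle/sec over 180 s following compound pin transfer, in inducible HEK293 Trex D2 cells (force-coupled); dopamine controls included. Positive calcium responses during this window marked compounds as potential agonists.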
D2 PAM-1 = positive allosteric modulators of human D2 dopamine receptor; potentiation, % (concentration not given with the values); P14416; DiscoveRx D2 beta-arrestin cells, luminescence, 90 min; 100% = 57 uM dopamine signal; actives 0.23% (n = 360,000); in the data active means potentiation above about 50%
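PathHunter D2 cells, attached overnight at 37 deg C, received compound in DMSO plus dopamine at EC20 (50 nM final) for 90 min at 37 deg C. Beta-arrestin recruitment was read as luminescence after 1 h with detection reagent at ambient temperature.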
D2 antagonist = D2 dopamine receptor (human) antagonism | HEK293 TREx D2 cells, calcium flux, dopamine EC80 | inhibition, % at 10 µM | actives 2% (n = 340,000); in the data active means inhibition above about 30%; inactive means below that, where a call was filed; further: 0% is about no effect
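Calcium flux kinetic readout in an inducible HEK293 TREx D2 line plated overnight at 30 C. After 180 s compound exposure, an EC80 dopamine challenge follows with another 180 s kinetic read to detect antagonism.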
D2 PAM-2 = D2 dopamine receptor (human) potentiation; P14416; HEK293 T-REx D2, calcium flux, EC20 dopamine potentiation; potentiation, % at 10 µM; actives 0.34% (n = 340,000); AID 485347;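 active means potentiation over 3 SD above the plate norm, cut at about 30% in these data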; further: 0% is about no effect
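Calcium flux readout, no-wash dye, 1 read/s. Inducible HEK293 Trex D2 line, overnight 30 C. Compound alone 180 s (agonist flags), then EC20 dopamine, another 180 s to score potentiation.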
The depositor's hits bear a star; ? = inconclusive; . = not tested or not shown. Shown are actives, neighbours in structure and some others; about 2.4% of the full set was active somewhere.

SMILES	D2 ag-1	D2 ag-2	D2 PAM-1	D2 antagonist	D2 PAM-2
CC1CC(C)CN(CCCNC(=O)c2ccc3c(c2)NC(=O)C(N2CCCCC2)S3)C1 (stereo not given)	-4.2	0.9	-31.3	87.7*	-29.0
C=CCNC(=S)NNC(=O)C(CCC(C)C)CC(C)O (stereo not given)	2.0	-0.1	2.4	45.4*	-11.6
CCN1CCN(C2=C(NS(=O)(=O)c3ccc(C)cc3)C(=O)c3ccccc3C2=O)CC1	2.7	-0.1	-24.1	39.3*	-1.1
CC(=O)N1CCc2cc(S(=O)(=O)NC(CC(C)C)C(=O)NCCc3cccc(C)c3)ccc21 (stereo not given)	.	0.4	.	.	-7.9
CCOc1ccccc1N1CCN(Cc2cnc(-c3ccccc3)[nH]2)CC1	2.1	0.3	-6.3	77.8*	-24.4
Cc1ccc(NC(=O)c2cc(S(=O)(=O)N3CCC(C)CC3)cn2C)cc1Cl	.	-0.3	.	.	-8.6
CCOC(=O)N1CCC(NCCNC(=O)c2cccc(F)c2)CC1	-1.7	5.7	-20.7	60.3*	-23.7
COc1ccc(OC2CCN(C(=O)Nc3ccc(C)cc3)CC2)cc1	-8.1	0.7	-20.7	49.6*	-13.0
Nc1nc(NCCc2ccccc2)nc(NCc2ccccc2)c1[N+](=O)[O-]	-1.6	0.6	3.2	45.2*	0.0
CCC(=O)N1CCc2cc(Br)cc(S(=O)(=O)CCC(=O)Nc3ccc(C)c(C)c3)c21	.	-0.2	.	.	1.2
O=C(O)C1CCCCC1C(=O)Nc1ccc(S(=O)(=O)N2CCCCCC2)cc1 (stereo not given)	-6.8	-0.2	-1.8	-28.2	-3.9
CCOc1ccc(N2CC(NC(=O)c3ccc4c(c3)OCO4)CC2=O)cc1 (stereo not given)	.	0.8	.	.	-1.5
COc1ccc(-c2nn(-c3ccccc3)cc2C(=O)Nc2ccc(C(=O)O)cc2)cc1	3.9	0.2	7.1	7.1	1.9
COc1cc(C2=NOC(C(=O)Nc3ccc(C)cc3)C2)cc(OC)c1OC (stereo not given)	-3.0	-0.7	9.3	57.1*	10.9
COCCCNC(=O)C1C2C=CC3(CN(Cc4ccc(C)cc4)C(=O)C13)O2 (stereo not given)	-1.4	0.2	-11.9	39.1*	14.6
CCN(C(=O)CSc1nc2ccccc2nc1Cc1cccc(OC)c1)c1cccc(C)c1	.	1.4	.	.	16.1
O=C(c1ccc(N2C(=O)CCC2=O)cc1)N1CCOCC1	-1.4	0.4	1.7	53.1*	-3.7
CCOc1ccccc1NC(=O)Cn1c(=O)oc2cc(S(=O)(=O)NCc3ccccc3)ccc21	.	-0.3	.	.	-9.4
Cc1cccc(C)c1OCC(O)Cn1c2ccccc2c2ccccc21 (stereo not given)	-0.6	-0.8	6.0	-19.9	-5.3
CCC1CCCCN1S(=O)(=O)c1ccc(N2CCCCS2(=O)=O)cc1 (stereo not given)	.	-0.3	.	.	-0.6
CC1CCN(CCOCCOc2ccc(Cl)cc2Br)CC1	-2.0	0.0	-30.5	68.6*	-20.9
COc1ccccc1N(CC(O)Cn1ccnc1C)S(=O)(=O)c1ccccc1 (stereo not given)	-4.0	-0.3	-3.0	34.3*	-4.1
CN(C)C(=O)c1c(NC(=O)c2ccco2)sc2c1CCCCC2	-1.3	-0.5	20.1	34.9*	33.6*
O=C(C[n+]1ccccc1)N/N=C/c1cc(Br)cc(Br)c1O	-7.5	2.1	-30.7	31.7*	-32.0
Cc1cc2nc(-c3ccc(NC(=O)c4ccccc4F)cc3)oc2cc1C	.	-0.9	.	.	5.1
SMILES	D2 ag-1	D2 ag-2	D2 PAM-1	D2 antagonist	D2 PAM-2
Cc1ccc(S(=O)(=O)C2(C(=O)NC3CCCC3)CC2)cc1	2.2	0.2	7.7	-1.0	35.1*
CC(Oc1ccc(Br)cc1)C(=O)NC1CCN(Cc2ccccc2)CC1 (stereo not given)	-5.0	-0.4	-32.4	64.4*	2.3
O=C(OCc1nnc(-c2ccc([N+](=O)[O-])cc2)o1)C1CCN(C(=O)c2ccc(F)cc2)CC1	10.8	0.3	2.1	34.7*	6.5
CCn1c(=O)c2cc(C(=O)N3CCN(c4cccc(Cl)c4)CC3)sc2c2ccccc21	.	-0.9	.	.	-11.0
CCOC(=O)C1CCCN(Cc2ccc(OCc3ccccc3)cc2)C1 (stereo not given)	-1.0	9.9	-83.5	86.1*	-38.0
COc1ccc(C(CNC(=O)c2ccc(-c3ccccc3Cl)o2)N2CCOCC2)cc1 (stereo not given)	-4.5	1.3	-39.5	66.4*	-38.9
CCOC(=O)[C@@H]1[C@H]2COc3ccc(Br)cc3[C@H]2N2C(=O)N(c3ccc(Br)cc3)C(=O)[C@]12C	1.3	0.5	-27.2	-4.5	-11.4
Cc1ccc(-n2c3c(c(=O)[nH]c2=O)C(NC(=O)c2ccccc2C)(C(F)(F)F)C(=O)N3)cc1 (stereo not given)	.	-0.5	.	.	8.7
Cc1ccc(C)c(OCCC(=O)NNC(=O)c2ccccc2)c1	0.6	0.5	-8.5	-28.5	-4.2
CC1CCC(NC(=O)c2cc3c(s2)CS(=O)(=O)C3)CC1 (stereo not given)	-1.8	1.2	-10.0	41.3*	11.0
CCC1CCCCN1C(=O)CSc1nc2c([nH]c3ccccc32)c(=O)n1-c1ccc(OC)cc1 (stereo not given)	.	-1.0	.	.	13.4
COc1ccc(-c2noc(-c3ccc(NC4CCCC4)c([N+](=O)[O-])c3)n2)cc1OC	.	0.7	.	.	1.8
CCN1CCN(c2oc(-c3ccccc3)nc2S(=O)(=O)c2ccc(C)cc2)CC1	-1.4	-0.2	-36.0	47.2*	-24.1
CCCCN1CCc2c1nc1ccc(Br)cc1c2N	-0.5	-0.8	-21.8	67.9*	-22.2
Nc1ccc(N(CCO)CCO)cc1	?	3.4	63.9*	11.9	5.3
Cc1cc2oc(C(=O)Nc3ccc(S(N)(=O)=O)cc3)cc(=O)c2cc1C	.	1.0	.	.	-12.1
Cc1cc2nc3s/c(=C/c4ccc(-c5ccccc5C(=O)O)o4)c(=O)n3c2cc1C	-7.0	69.6*	-11.5	33.8*	-6.4
CCN(CC)c1ccc2cc(-c3nnc(-c4ccccc4)o3)c(=O)oc2c1	-1.0	115.6*	-2.2	37.9*	-7.1
O=C1c2cccc3c(N4CCCCC4)ccc(c23)C(=O)N1c1ccc(O)cc1	1.3	66.1*	-6.2	29.4	-3.6
O=C1c2oc3ccccc3c(=O)c2C(c2cccc(O)c2)N1Cc1ccc(F)cc1 (stereo not given)	.	-0.3	.	.	8.0
C(=N\Nc1nc(-c2ccccc2)cs1)/c1cccs1	12.6	-1.2	62.9*	-10.6	5.4
NC(=O)CC(NC(=O)c1cccc(Br)c1)c1ccc(NCC2CC2)c([N+](=O)[O-])c1 (stereo not given)	-3.1	0.2	-10.8	37.7*	-8.9
CCOc1ccc(NC(=O)C2CC(=O)OC2c2ccccc2)cc1 (stereo not given)	10.1	-0.1	-5.1	-9.6	0.6
O=C(C[n+]1cccc(CNC(=O)c2ccc(OC(F)F)cc2)c1)Nc1ccc(F)cc1	-2.0	-0.5	-34.9	2.1	-24.5
COc1ccc(C(CNC(=O)c2oc3cc(Br)ccc3c2C)N2CCCCC2)cc1 (stereo not given)	-1.0	-0.1	-16.7	61.5*	-21.5
CCn1cc([N+](=O)[O-])c(C(=O)Nc2ccc3c(c2)OCCO3)n1	4.4	1.0	9.8	69.2*	-13.0
OC(COc1ccc(F)cc1Cl)CN1CCC(Cc2ccccc2)CC1 (stereo not given)	-2.0	0.1	-21.7	-2.7	2.2
COc1ccc(NC(=O)c2ccco2)cc1NC(=O)c1cc(Br)ccc1Cl	.	0.4	.	.	-8.3
O=C1CCC(c2ccccc2)N1C(=O)c1cccnc1 (stereo not given)	-0.4	-1.1	-4.3	-6.0	37.9*
CCN(CC)c1ccc2cc(-c3nc4ccccc4[nH]3)c(=O)oc2c1	5.3	104.2*	17.0	76.3*	-13.5

Source: PubChem BioAssay
